This is a sample that favours compounds with a hit; in the whole collection about 19% have one here.
TDP1 inh = TDP1 (human) enzyme inhibition; hit rate 0.28% among 350,000; recombinant TDP1, AlphaScreen DNA substrate cleavage; Q9NUW8; AID 485290; Potency, µM (top dose mostly 130 µM), most hits filed as inhibitors; further: nearly all actives have a fitted effect of over 40% in size
Target sequence (Q9NUW8 whole entry, looked up): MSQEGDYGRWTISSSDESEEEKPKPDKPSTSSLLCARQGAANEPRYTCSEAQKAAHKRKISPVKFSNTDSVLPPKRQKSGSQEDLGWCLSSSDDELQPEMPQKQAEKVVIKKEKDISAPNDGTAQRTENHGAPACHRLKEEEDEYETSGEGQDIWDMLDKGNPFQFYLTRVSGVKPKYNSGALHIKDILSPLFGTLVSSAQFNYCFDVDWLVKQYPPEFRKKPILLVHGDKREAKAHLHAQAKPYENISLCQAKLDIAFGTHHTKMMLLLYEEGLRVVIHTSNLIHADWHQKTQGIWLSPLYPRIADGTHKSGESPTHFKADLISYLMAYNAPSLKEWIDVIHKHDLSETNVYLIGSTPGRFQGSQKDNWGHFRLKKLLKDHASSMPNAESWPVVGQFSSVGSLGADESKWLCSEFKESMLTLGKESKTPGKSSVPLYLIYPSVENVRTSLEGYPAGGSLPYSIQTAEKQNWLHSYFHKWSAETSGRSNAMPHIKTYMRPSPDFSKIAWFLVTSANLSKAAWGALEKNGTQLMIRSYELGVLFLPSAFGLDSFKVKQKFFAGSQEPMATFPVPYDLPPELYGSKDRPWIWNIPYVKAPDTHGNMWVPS
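Recombinant E. coli-expressed Tdp1 (1 nM) preincubated with compound 15 min at RT, then 5'-biotin/3'-phosphotyrosine-FITC DNA substrate (15 nM) added for 5 min. AlphaScreen beads (10 ug/ml) added, 10 min RT; tyrosine-FITC cleavage read as signal loss.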
IL-1B inflam inh = inhibitors of inflammasome signaling (IL-1 beta secretion); THP-1 LPS/ATP IL-1B secretion, AlphaLISA, 16 h; stronger effect = lower value; activity change, % at 57.5 µM; hit rate 4.7% among 360,000; in the data active means activity change below about -50%; inconclusive means mostly about -30% to -49%
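Secreted IL-1B measured by AlphaLISA bead assay after 16 h compound exposure of THP-1 cells; compounds (final up to 57.5 uM) added 1 h before LPS (250 ng/mL) and ATP (1.25 mM) stimulation; lower signal means less secretion.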
TDP1 cell CPT = DT40-hTDP1 cell growth loss with CPT | chicken DT40 Tdp1-/-;hTDP1 cells + 20 nM CPT, ATP luminescence, 48 h | Potency, µM (titrated, usually from 46.2 µM), hits mostly inhibitors | hit rate 12% among 420,000 | AID 686979; further: nearly all actives have a fitted effect of over 55% in size
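Chicken DT40 Tdp1-/- cells complemented with human TDP1, 400 cells/well, exposed to compounds plus 20 nM camptothecin for at least 48 h at 37 C; viability read as ATP content by CellTiter-Glo luminescence.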
TDP1 cell noCPT = qHTS for Inhibitors of human tyrosyl-DNA phosphodiesterase 1 (TDP1): qHTS in cells in absence of CPT; DT40 Tdp1-/- hTDP1 cells, no CPT, ATP luminescence, 48 h; Potency, µM (series often up to 46.2 µM), hits mostly inhibitors; hit rate 15% among 420,000; AID 686978, 2013; further: nearly all actives have a fitted effect of over 55% in size
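A cellular qHTS used chicken DT40 cells lacking endogenous Tdp1 but carrying stably transfected human TDP1. Compounds were applied without camptothecin, and cell growth kinetics were judged by ATP-dependent luminescence after ≥48 hr.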
Giardia killer = Giardia lamblia killing | Giardia lamblia trophozoite viability | AID 540267 | activity change, % at 7.66 µM, hits read low | hit rate 0.15% among 340,000; in the data active means activity change below about -80%; inconclusive means between about -30% and that limit;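 further: parasites exposed to compound for two days anaerobically before the ATP read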
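ATP-content bioluminescence gauges trophozoite survival. Cells (100/well) receive compound and incubate anaerobically for 48 hrs at 37 deg C; detection reagent follows for 15-30 min at room temperature.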
ELG1 repair inh = blocks ELG1-dependent DNA repair in HEK293T cells; HEK293T ELG1-luciferase reporter, luminescence, 16 h; DNA damage induced by 5-fluorouridine; Potency, µM (doses to about 46.1 µM), hits mostly inhibitors; hit rate 2.3% among 330,000; further: nearly all actives have a fitted effect of over 55% in size
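HEK293T cells expressing luciferase-tagged ELG1 (2,000/well) received 5-Fluorouridine plus compound or DMSO for 16 hr at 37 °C. Luciferase was read by ONE-Glo luminescence after 30 min at room temperature.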
A number is an active result; i = inactive; ? = inconclusive; nt = not tested or not shown; [ ] = another dose, or the depositor's remark. Unless noted, the call rests on the fitted dose curve; in most records, active means well fitted curve in the direction sought with a large enough effect; inconclusive means small, poorly fitted or top-dose-only effect, or another doubt; inactive means no such curve, though single readings can be large; an effect the other way counts as inactive or inconclusive.

SMILES	TDP1 inh	IL-1B inflam inh	TDP1 cell CPT	TDP1 cell noCPT	Giardia killer	ELG1 repair inh
COCC(=O)Nc1cc(C)cn(Cc2c(F)cccc2Cl)c1=O	nt	i	?	?	i	i
CCc1cc(=O)oc2c(C)c(OCC(=O)N3CCC(C(=O)O)CC3)ccc12	nt	i	i	?	i	i
COCCn1c(C)cc(C(=O)COC(=O)c2ccccc2Br)c1C	i	i	i	?	?	?
COc1ccc(CCNS(=O)(=O)c2ccc(N3CCCC3=O)cc2)cc1	nt	i	21µM	21µM	i	nt
Cc1ccc(C(=O)N2CC(=O)Nc3ccc(F)cc3C2c2ccc(F)cc2)cc1[N+](=O)[O-] (stereo not given)	i	i	?	?	i	?
Cc1nc(C(=O)NNC(=O)c2ccc(C(F)(F)F)cc2)cs1	nt	i	?	21µM	i	i
COc1cccc(OCC(=O)O/N=C(\N)c2ccc(OC)c(OC)c2)c1	i	i	i	i	i	i
C=C1CCN([C@@H](CC(C)C)C(=O)NCc2ccc(Cl)c(Cl)c2)S(=O)(=O)c2ccccc21	nt	i	?	16µM	i	nt
CCN(CC)C(=O)[C@H]1C[C@H](CC(=O)NCCCn2ccnc2)C(=O)N2CCc3c([nH]c4ccc(Cl)cc34)[C@]12C	i	i	?	?	i	i
COc1ccc(NS(=O)(=O)c2ccc3c(c2)NC(=O)CC(=O)N3)cc1OC	i	i	i	i	i	i
COc1cc2c(O)c3c(c(-c4ccc5c(c4)OCO5)c2cc1OC)C(=O)OC3	i	i	1.8µM	3.3µM	i	?
CCOC(=O)C1=C(C)NC(=S)NC1c1cccc(O)c1 (stereo not given)	i	nt	i	?	nt	nt
CCCC[C@@H](C)/C=C(C)/C=C(\C)C(=O)NC1=C[C@@](O)(/C=C/C=C/C=C/C(=O)NC2=C(O)CCC2=O)[C@@H]2O[C@@H]2C1=O	i	nt	nt	nt	nt	nt
Cc1ccc(OCC(=O)c2cc(C)n(-c3ccccc3)c2C)c([N+](=O)[O-])n1	i	i	?	15µM	-102	i
COC(=O)C1Cc2ccccc2CN1C(=O)CCl (stereo not given)	i	-97	15µM	15µM	i	?
CCOc1ccc2oc(C(=O)N3CC(C)OC(C)C3)c(C)c2c1 (stereo not given)	i	i	?	i	i	i
CCS(=O)(=O)c1nc(S(=O)(=O)c2ccc(C)cc2)c(N2CCC(O)CC2)s1	i	i	i	i	i	i
O=[N+]([O-])c1ccccc1S(=O)(=O)NCc1cccnc1	i	i	8.9µM	21µM	i	i
Cc1ccc(C(C(=O)NC(C)(C)C)N(CCCN2CCOCC2)C(=O)c2ccc(-c3ccccc3)[nH]2)o1 (stereo not given)	i	i	i	i	i	i
Cc1cccc(CNC(=O)c2ccc(NC(=O)N3CCSc4ccccc43)cc2)c1	i	nt	16µM	9.2µM	nt	nt
CC(=O)Nc1ccc(/C=C(\C#N)S(=O)(=O)c2ccc(C)cc2)cc1	i	i	?	?	i	i
CC1(C(=O)NC2CCCC2)CCC(=O)N1C1CCN(Cc2ccccc2)CC1 (stereo not given)	nt	i	i	i	nt	nt
Cc1occc1C(=O)Nc1cccc(-c2nc(CNC(=O)c3ccc(N4CCCCC4)cc3)c(C)o2)c1	nt	nt	?	18µM	nt	nt
CCCc1c(-c2ccc(F)cc2)ncn1Cc1ccccc1OC	nt	i	1.6µM	2.1µM	nt	nt
CCN(CC)S(=O)(=O)c1ccc(OC)c(NC(=O)C(C)Oc2ccc3c(C)cc(=O)oc3c2)c1 (stereo not given)	i	i	?	18µM	i	21µM
SMILES	TDP1 inh	IL-1B inflam inh	TDP1 cell CPT	TDP1 cell noCPT	Giardia killer	ELG1 repair inh
CC1(C(=O)NCCc2ccccc2)Cc2c(-c3ccc4c(c3)OCO4)ccnc2O1 (stereo not given)	nt	i	?	2.91µM	nt	nt
CC(CC(=O)Nc1ccc(F)c([N+](=O)[O-])c1)c1ccccc1 (stereo not given)	i	i	?	?	i	i
O=C(Nc1ccc(Cl)cn1)C1CCCN1S(=O)(=O)c1ccccc1 (stereo not given)	i	i	21µM	12µM	i	?
CCOC(=O)c1c(-c2ccccc2)[nH]c2ccc(O)cc12	i	-54.9	i	?	i	i
CCn1c(SCC(=O)NNC(=O)c2ccc(C)cc2)nnc1C(C)C	nt	i	?	10.3µM	i	i
C=CCSc1nnc(NC(=O)CCN2C(=O)C3CC=CCC3C2=O)s1 (stereo not given)	i	i	i	i	i	?
Cc1ccc(CNC(=O)C2CCCN(S(=O)(=O)c3c(C)noc3/C=C/N(C)C)C2)cc1 (stereo not given)	i	i	?	?	i	i
Cc1ccc(S(=O)(=O)c2cc3cc(C(=O)Nc4ccc(C)cc4C)ccc3oc2=O)cc1	i	nt	?	i	nt	nt
CC(=O)N1NC(=Nc2ccccc2)SC1(C)C	i	-75.1	?	16.4µM	i	i
O=C(c1cn(C2CCCN(Cc3cc(Cl)ccc3O)C2)nn1)N1CCCCC1 (stereo not given)	nt	nt	i[9.04 µM]	i	nt	nt
Cc1ccccc1C(=O)NCCCNC(=O)c1cnccn1	nt	i	i	i	i	i
COc1cc2c(cc1OC)C(c1cccs1)N(C(=O)c1ccncc1)CC2 (stereo not given)	i	i	13µM	?	i	i
CCc1ccc(C2=Nn3c(nnc3-c3cccs3)SC2)cc1	i	i	?	21µM	i	i
N#CCSc1nc2sc3c(c2c(=O)n1C1CCCCC1)CCCC3	i	?	?	23.1µM	i	i
COCCN1CC(CNC(=O)c2cc(COc3ccc(C)c(C)c3)on2)CC1=O (stereo not given)	i	i	i	i	i	?
COc1cc(C=C2CCCC(=Cc3ccc(OCC4CO4)c(OC)c3)C2=O)ccc1OCC1CO1 (stereo not given)	nt	-104.5	5.8µM	3.66µM	nt	nt
COc1ccccc1-c1cc(C(F)(F)F)nc(S(=O)(=O)CCCC(=O)O)n1	i	-87	14µM	?	i	i
C=CCn1c(SC(C)C(=O)NCc2ccc3c(c2)OCO3)nc2scc(-c3ccccc3)c2c1=O (stereo not given)	i	i	i	?	i	?
COc1ccc(-c2nc(-c3ccccc3)c(-c3ccc(O)cc3)[nH]2)cc1	i	nt	13µM	8.2µM	nt	nt
O=S(=O)(Cc1ccccc1)C(CCCc1ccccc1)S(=O)(=O)Cc1ccccc1	nt	i	23µM	21µM	i	nt
O=C(Cc1ccccc1)Nc1cc(C(=O)c2ccccc2)ccc1N1CCOCC1	i	i	i	i	i	26µM
FC(F)(F)Oc1ccccc1-c1nnc(-c2cccc(C(F)(F)F)c2)o1	i	nt	i	i	i	i

Bioassay records deposited in PubChem BioAssay by National Center for Advancing Translational Sciences (NCATS).
